# In all, about 2,000 compounds were measured (“B-score”: median about -0.0024, highest 2% from about 4 on). The full list was thinned out, with the highest values kept by preference.
# Test system: Balamuthia mandrillaris (ATCC PRA-291) trophozoites, axenic culture
# Test: primary screen, b score
# Settings: 20 µM
# Method: Screening of a clinically approved library of compounds, compiled by the Small Molecule Discovery Center (SMDC) at the UCSF, was completed at 20 µM in 0.2% DMSO. All 2,177 drugs in the library were stored as 10 mM stocks dissolved in 100% DMSO (Sigma-Aldrich) at −20°C. B. mandrillaris amoebae were resuspended in axenic medium and distributed into opaque 384-well plates (Corning) at a density of 3,000 amoebae per well using a BioMek NX liquid handler. Negative-control wells were treated with vehicle only (0.2% DMSO in axenic medium), and positive-control wells simulating total destruction of amoebae were seeded with amoeba lysate generated by 3 consecutive freeze-thaw cycles. Following 72 h of incubation, 30 µl of CellTiter Glo reagent (CTG; Promega) was added to each well. The luminescence was measured with a Promega GloMax-Multi+ plate reader at 2, 4, and 8 h after CTG addition. […] The B-score, representing a plate-based statistical approach for correcting row, column, and edge effects, was also calculated for each compound in the library (75).
row,SMILES,B-score
1,CC(C)C[C@H](CN)CC(=O)O,1.41
2,CN1C[C@H](CNC(=O)OCc2ccccc2)C[C@@H]2c3cccc4c3c(cn4C)C[C@H]21,-0.657
3,CC(=O)O[C@H]1C[C@H](O[C@H]2[C@@H](O)C[C@H](O[C@H]3[C@@H](O)C[C@H](O[C@H]4CC[C@@]5(C)[C@H](CC[C@@H]6[C@@H]5C[C@@H](O)[C@]5(C)[C@@H](C7=CC(=O)OC7)CC[C@]65O)C4)O[C@@H]3C)O[C@@H]2C)O[C@H](C)[C@H]1O[C@@H]1O[C@H](CO)[C@@H](O)[C@H](O)[C@H]1O,0.168
4,[N-]=[N+]=CC(=O)OC[C@H](N)C(=O)O,4.05
5,O=C1C[C@@H]2OCC=C3CN4CC[C@]56c7ccccc7N1[C@H]5[C@H]2[C@H]3C[C@H]46,0.0173

# — paper PMC6212833
